{"source": "PubChem BioAssay", "note": "Numbered stars: 1 amine (or outer) side, 2 acyl side, 3 side chain; on linkers, the order of the positions; unused ones are H or OH. Bridge positions count the residues as written; N and C are the ends. Square brackets hold non-standard residues; d marks the D form. Peptide text beside a SMILES is read from it. I, II: the chains in the order shown. * marks the point of attachment. ξ: configuration not given here. Actinocin(9to1) = Cc1c2oc3c(C)ccc(C(=O)[*:1])c3nc-2c(C(=O)[*:2])c(N)c1=O; ΔAla(E,3-NHCONH2) = NC(=O)N/C=C(/N)C(=O)O; X1 = NC1=NCCC(C(N[*:1])C(=O)[*:2])N1; Heptanoyl(6-Me) = CC(C)CCCCC(=O)*; NMeV = CN[CH](C(=O)O)C(C)C; ξβ3hOrn = NCCCC(N)CC(=O)*; Orn = NCCC[CH](N)C(=O)O; Dab = NCC[CH](N)C(=O)O; Dap = NC[CH](N)C(=O)O; Sar = CNCC(=O)O"}
{"experiment": "viability loss with induced miR-34 in A549 – imaging, A549 dox-inducible miR-34, nuclei and caspase counts, primary screen (AID 1347080); also: test concentration not given here", "conditions": "A549 miR-34 inducible, Hoechst nuclei count, 48 h; measured here: total cells with miR-34 induction; stronger effect = lower value"}
{"smiles": "CO/N=C(\\C(=O)NC1C(=O)N2C(C(=O)OCOC(=O)C(C)(C)C)=C(/C=C\\c3scnc3C)CSC12)c1csc(N)n1", "note": "(configuration not stated)", "cell count": 11600}
{"smiles": "CC(C)CC1NC(=O)C(CCCN)NC(=O)C(C(C)C)NC(=O)C2CCCN2C(=O)C(Cc2ccccc2)NC(=O)C(CC(C)C)NC(=O)C(CCCN)NC(=O)C(C(C)C)NC(=O)C2CCCN2C(=O)C(Cc2ccccc2)NC1=O", "note": "(configuration not stated) (cyclo(FPV[Orn]LFPV[Orn]L); configuration not given here)", "cell count": 2080}
{"smiles": "CC(=O)OC1CCC2C3CCc4cc(O)ccc4C3CCC12C", "note": "(configuration not stated)", "cell count": 8630}
{"smiles": "O=C1O[C@H](C(O)CO)C(O)=C1O", "note": "(some centres not stated)", "cell count": 12000}
{"smiles": "CO/N=C(/C(=O)N[C@@H]1C(=O)N2C(C(=O)O)=C(CSc3nc(=O)c(O)nn3C)CS[C@H]12)c1csc(N)n1", "cell count": 11700}
{"smiles": "NCCCC(N)CC(=O)NCC1NC(=O)C(CO)NC(=O)C(N)CNC(=O)C(C2CCN=C(N)N2)NC(=O)/C(=C\\NC(N)=O)NC1=O", "note": "(stereo not drawn) (H-[Dap]S[Dap](ξβ3hOrn)[ΔAla(E,3-NHCONH2)][X1]; lactam 1-C; configuration not given here)", "cell count": 11300}
{"smiles": "CCCCCCCCCCCCCCCC(=O)O[C@@H]1[C@@H](O)[C@@H](O)C([C@H](NC(=O)[C@@H]2C[C@@H](CCC)CN2C)[C@H](C)Cl)O[C@@H]1SC", "note": "(some centres not stated)", "cell count": 10800}
{"smiles": "CO/N=C(/C(=O)NC1C(=O)N2C(C(=O)OC(C)OC(C)=O)=C(COC(N)=O)CSC12)c1ccco1", "note": "(configuration not stated)", "cell count": 12300}
{"smiles": "O=C(N[C@@H](CO)[C@H](O)c1ccc([N+](=O)[O-])cc1)C(Cl)Cl", "cell count": 11600}
{"smiles": "C[C@]12C=CC(=O)C=C1CCC1C2[C@@H](O)C[C@@]2(C)C1CC[C@]2(O)C(=O)COC(=O)CCC(=O)O", "note": "(some centres not stated)", "cell count": 7880}
{"smiles": "CC1=C(C(=O)O)N2C(=O)[C@@H](NC(=O)C(N)c3ccc(O)cc3)[C@H]2SC1", "note": "(some centres not stated)", "cell count": 12000}
{"smiles": "CCC(=O)OCC(=O)[C@@]1(OC(=O)CC)[C@@H](C)CC2C3CCC4=CC(=O)C=C[C@]4(C)C3(F)[C@@H](O)C[C@@]21C", "note": "(some centres not stated)", "cell count": 7780}
{"smiles": "C/C=C\\C1=C(C(=O)O)N2C(=O)C(NC(=O)C(N)c3ccc(O)cc3)C2SC1", "note": "(configuration not stated)", "cell count": 11600}
{"smiles": "C[C@H]1CC2C([C@@H](O)C[C@@]3(C)C2CC[C@]3(O)C(=O)COC(=O)CCC(=O)O)[C@@]2(C)C=CC(=O)C=C12", "note": "(some centres not stated)", "cell count": 7610}
{"smiles": "NCC1CCCCC1CC(=O)O", "note": "(configuration not stated)", "cell count": 12000}
{"smiles": "CC1=C(C(=O)O)N2C(=O)[C@@H](NC(=O)[C@H](N)C3=CCC=CC3)C2SC1", "note": "(some centres not stated)", "cell count": 11000}
{"smiles": "CC[C@@H]1OC(=O)C[C@@H](O)[C@H](C)[C@@H](O[C@@H]2O[C@H](C)[C@@H](O)[C@H](N(C)C)[C@H]2O)[C@@H](CCN2C[C@H](C)C[C@H](C)C2)C[C@@H](C)C(=O)/C=C/C(C)=C\\[C@@H]1CO[C@@H]1O[C@H](C)[C@@H](O)[C@@H](OC)[C@H]1OC", "cell count": 12100}
{"smiles": "CCC(C)C1NC(=O)C(CCN)NC(=O)C(NC(=O)C(CCN)NC(=O)C(NC(=O)C(CCN)NC(=O)CCCCC(C)C)C(C)O)CCNC(=O)C(C(C)O)NC(=O)C(CCN)NC(=O)C(CCN)NC(=O)C(C(C)CC)NC1=O", "note": "(configuration not stated) ({Heptanoyl(6-Me)}-[Dab]T[Dab][Dab][Dab]II[Dab][Dab]T; lactam 4-C; configuration not given here)", "cell count": 12400}
{"smiles": "COc1cc(NS(C)(=O)=O)ccc1Cc1c2ccccc2nc2ccccc12", "cell count": 3640}
{"smiles": "CC(CCC(=O)O)[C@H]1CCC2C3C(=O)C[C@@H]4CC(=O)CC[C@]4(C)C3CC(=O)[C@@]21C", "note": "(some centres not stated)", "cell count": 11900}
{"smiles": "CC1C/C=C/C=C/C=C/C=C/C(O[C@@H]2O[C@H](C)[C@@H](O)[C@H](N)[C@@H]2O)CC2OC(O)(CC(O)CC3OC3/C=C/C(=O)O1)CC(O)C2C(=O)O", "note": "(some centres not stated)", "cell count": 11800}
{"smiles": "CC(=O)OCC(=O)[C@@]1(OC(C)=O)[C@@H](C)CC2C3C[C@H](F)C4=CC(=O)C=C[C@]4(C)[C@@]3(F)[C@@H](O)C[C@@]21C", "note": "(some centres not stated)", "cell count": 7220}
{"smiles": "CC(C)c1c(C(=O)c2ccccc2)c(-c2ccccc2)c(-c2ccc(F)cc2)n1CC[C@@H](O)C[C@@H](O)CC(=O)O", "cell count": 9140}
{"smiles": "CCC(C)C(=O)O[C@H]1C[C@H](O)C=C2C=C[C@H](C)[C@H](CC[C@@H](O)C[C@@H](O)CC(=O)O)C21", "note": "(some centres not stated)", "cell count": 11700}
{"smiles": "C#C[C@]1(OC(C)=O)CCC2C3CCC4=C/C(=N/O)CCC4C3CC[C@@]21CC", "note": "(some centres not stated)", "cell count": 11600}
{"smiles": "CC(=O)O[C@]1(C(C)=O)CCC2C3C=C(Cl)C4=CC(=O)CC[C@]4(C)C3CC[C@@]21C", "note": "(some centres not stated)", "cell count": 9770}
{"smiles": "N[C@H](Cc1cc(I)c(Oc2ccc(O)c(I)c2)c(I)c1)C(=O)O", "cell count": 11400}
{"smiles": "COCC1=C(C(=O)OC(C)OC(=O)OC(C)C)N2C(=O)[C@@H](NC(=O)/C(=N/OC)c3csc(N)n3)[C@H]2SC1", "note": "(some centres not stated)", "cell count": 12100}
{"smiles": "CCCCCCCCCCC[C@@H](C[C@H]1OC(=O)[C@H]1CCCCCC)OC(=O)[C@@H](CC(C)C)NC=O", "cell count": 11500}
{"smiles": "Cc1c2oc3c(C)ccc(C(=O)OC(C)C4NC(=O)C(C(C)C)N(C)C(=O)CN(C)C(=O)C5CCCN5C(=O)C(C(C)C)NC4=O)c3nc-2c(C(=O)OC(C)C2NC(=O)C(C(C)C)N(C)C(=O)CN(C)C(=O)C3CCCN3C(=O)C(C(C)C)NC2=O)c(N)c1=O", "note": "(configuration not stated) (I: cyclo([Sar][NMeV]TVP) / II: cyclo([Sar][NMeV]TVP); linker I:3-II:3 via Actinocin(9to1); configuration not given here)", "cell count": 2910}
{"smiles": "OC[C@H]1OC([S-])[C@H](O)[C@@H](O)[C@@H]1O.[Au+]", "note": "(some centres not stated)", "cell count": 9290}
{"smiles": "NC(Cc1c[nH]c2ccccc12)C(=O)O", "note": "(configuration not stated)", "cell count": 11800}
